Laboratory results as given in PubChem BioAssay (Tox21).
“And” between values parts separate entries of the source, which are not always exact repeats. Equal entries are not always repeated. Values without a mark were called inactive. Where a call stands in place of a potency, no number is given. The source made the active and inactive calls. Unless noted, the call rests on the fitted dose curve; in most records, active means well fitted curve in the direction sought with a large enough effect in the repeat runs; inconclusive means weak or mixed curves; inactive means no such curve, though single readings can be large; an effect the other way counts as inactive or inconclusive.

Assays:
[1] = qHTS assay to identify small molecule antagonists of the thyroid receptor (TR) signaling pathway - cell viability counter screen (AID 743064); further: nearly all actives have a fitted effect of over 50% in size; further: potency means the concentration at half of the fitted maximal effect
Procedure, shortened: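 Fluorescence from CellTiter-Fluor, added after 23.5 h exposure at 37 °C, reported viability of GH3.TRE-Luc cells co-treated with compound and 1 nM T3. Measured in the same wells as the luciferase TR readout.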

[2] = qHTS assay to identify small molecule antagonists of the thyroid receptor (TR) signaling pathway (AID 743065); further: nearly all actives have a fitted effect of over 55% in size; further: potency means the concentration at half of the fitted maximal effect
Procedure, shortened: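 GH3.TRE-Luc rat pituitary cells (two TREs driving luciferase) were dosed with compound, then stimulated with 1 nM T3 (final) for 23.5 h at 37 C. ONE-Glo luminescence was the read-out, with CellTiter-Fluor fluorescence as the cytotoxicity counter-screen.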

[3] = test system: thyroid hormone receptor (rat, GH3 cells); assay: qHTS assay to identify small molecule agonists of the thyroid receptor (TR) signaling pathway (AID 743066; calls by dose curve)
[4] = qHTS assay to identify small molecule antagonists of the estrogen receptor alpha (ER-alpha) signaling pathway - cell viability counter screen (AID 743074; calls by dose curve;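 further: HEK293 cells carrying ER-alpha-UAS-bla reporter stimulated with 17beta-estradiol; nearly all actives have a fitted effect of over 45% in size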)
[5] = biological target: Estrogen receptor (Homo sapiens) (UniProt P03372); assay: qHTS assay to identify small molecule agonists of the estrogen receptor alpha (ER-alpha) signaling pathway (AID 743075; calls by dose curve;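 further: HEK293 GripTite cells with ER-alpha and UAS-driven beta-lactamase reporter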; further: potency means the concentration at half of the fitted maximal effect)
Estrogen receptor (Homo sapiens), sequence (P03372 whole entry, looked up): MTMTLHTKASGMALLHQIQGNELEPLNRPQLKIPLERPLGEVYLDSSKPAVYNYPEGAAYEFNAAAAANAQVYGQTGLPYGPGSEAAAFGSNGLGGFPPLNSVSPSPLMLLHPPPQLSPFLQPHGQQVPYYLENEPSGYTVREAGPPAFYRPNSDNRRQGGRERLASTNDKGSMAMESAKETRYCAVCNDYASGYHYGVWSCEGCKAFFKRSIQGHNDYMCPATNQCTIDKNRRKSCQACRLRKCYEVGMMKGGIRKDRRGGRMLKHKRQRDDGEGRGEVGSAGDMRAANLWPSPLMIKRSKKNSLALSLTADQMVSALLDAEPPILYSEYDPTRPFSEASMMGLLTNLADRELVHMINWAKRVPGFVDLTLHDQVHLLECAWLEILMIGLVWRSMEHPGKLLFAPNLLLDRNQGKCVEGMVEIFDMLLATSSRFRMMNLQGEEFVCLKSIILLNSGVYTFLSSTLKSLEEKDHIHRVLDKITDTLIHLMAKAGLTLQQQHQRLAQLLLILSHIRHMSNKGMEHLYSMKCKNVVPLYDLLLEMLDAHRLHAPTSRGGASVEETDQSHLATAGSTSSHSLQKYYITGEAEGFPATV

[6] = biological target: Estrogen receptor (Homo sapiens) (UniProt P03372); assay: qHTS assay to identify small molecule agonists of the estrogen receptor alpha (ER-alpha) signaling pathway using the BG1 cell line (AID 743079); further: nearly all actives have a fitted effect of over 20% in size; further: potency means the concentration at half of the fitted maximal effect
[7] = qHTS assay to identify small molecule antagonists of the estrogen receptor alpha (ER-alpha) signaling pathway using the BG1 cell line (AID 743080; calls by dose curve; further: series mostly up to about 70 µM; nearly all actives have a fitted effect of over 25% in size)
Procedure, shortened: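 Antagonist mode: compounds in DMSO were pinned onto BG1-Luc-4E2 cells alongside 17beta-estradiol agonist, incubated 21.5 h, and ERE-driven luciferase measured with ONE-Glo. Cytotoxicity was multiplexed using CellTiter-Fluor fluorescence.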

[8] = qHTS assay to identify small molecule antagonists of the estrogen receptor alpha (ER-alpha) signaling pathway using the BG1 cell line - cell viability counter screen (AID 743081);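 further: compound given together with 17beta-estradiol as the ER stimulus; series mostly up to about 70 µM; nearly all actives have a fitted effect of over 45% in size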
Aromatase (Homo sapiens) = Aromatase (Homo sapiens) (UniProt P11511); assay: qHTS assay to identify aromatase inhibitors (AID 743083); further: series mostly up to about 70 µM; nearly all actives have a fitted effect of over 55% in size
Aromatase (Homo sapiens), sequence (P11511 whole entry, looked up): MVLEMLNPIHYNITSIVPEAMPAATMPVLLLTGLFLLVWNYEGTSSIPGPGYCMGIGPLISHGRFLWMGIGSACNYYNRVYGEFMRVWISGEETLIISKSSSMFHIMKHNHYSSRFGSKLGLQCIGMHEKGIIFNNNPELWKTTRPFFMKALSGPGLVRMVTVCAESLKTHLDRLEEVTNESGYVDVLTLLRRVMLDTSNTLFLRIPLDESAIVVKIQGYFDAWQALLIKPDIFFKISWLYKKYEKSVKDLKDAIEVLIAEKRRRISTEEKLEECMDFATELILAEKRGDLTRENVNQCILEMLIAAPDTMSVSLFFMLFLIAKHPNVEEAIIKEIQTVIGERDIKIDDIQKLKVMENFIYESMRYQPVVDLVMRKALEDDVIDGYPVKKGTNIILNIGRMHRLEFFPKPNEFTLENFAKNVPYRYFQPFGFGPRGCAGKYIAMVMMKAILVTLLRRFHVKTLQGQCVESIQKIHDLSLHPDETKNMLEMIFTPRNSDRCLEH

[9] = qHTS assay to identify aromatase inhibitors - cell viability counter screen (AID 743084);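 further: cells stimulated with testosterone during compound exposure; nearly all actives have a fitted effect of over 55% in size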; further: potency means the concentration at half of the fitted maximal effect
[10] = biological target: Aryl hydrocarbon receptor (Homo sapiens) (UniProt P35869); assay: qHTS assay to identify small molecule that activate the aryl hydrocarbon receptor (AhR) signaling pathway (AID 743085); further: nearly all actives have a fitted effect of over 15% in size; further: potency means the concentration at half of the fitted maximal effect;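 on activation: HG2L7.5c1 human HepG2 liver cells with stably integrated DRE-driven firefly reporter; series mostly up to about 70 µM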
Aryl hydrocarbon receptor (Homo sapiens), sequence (P35869 whole entry, looked up): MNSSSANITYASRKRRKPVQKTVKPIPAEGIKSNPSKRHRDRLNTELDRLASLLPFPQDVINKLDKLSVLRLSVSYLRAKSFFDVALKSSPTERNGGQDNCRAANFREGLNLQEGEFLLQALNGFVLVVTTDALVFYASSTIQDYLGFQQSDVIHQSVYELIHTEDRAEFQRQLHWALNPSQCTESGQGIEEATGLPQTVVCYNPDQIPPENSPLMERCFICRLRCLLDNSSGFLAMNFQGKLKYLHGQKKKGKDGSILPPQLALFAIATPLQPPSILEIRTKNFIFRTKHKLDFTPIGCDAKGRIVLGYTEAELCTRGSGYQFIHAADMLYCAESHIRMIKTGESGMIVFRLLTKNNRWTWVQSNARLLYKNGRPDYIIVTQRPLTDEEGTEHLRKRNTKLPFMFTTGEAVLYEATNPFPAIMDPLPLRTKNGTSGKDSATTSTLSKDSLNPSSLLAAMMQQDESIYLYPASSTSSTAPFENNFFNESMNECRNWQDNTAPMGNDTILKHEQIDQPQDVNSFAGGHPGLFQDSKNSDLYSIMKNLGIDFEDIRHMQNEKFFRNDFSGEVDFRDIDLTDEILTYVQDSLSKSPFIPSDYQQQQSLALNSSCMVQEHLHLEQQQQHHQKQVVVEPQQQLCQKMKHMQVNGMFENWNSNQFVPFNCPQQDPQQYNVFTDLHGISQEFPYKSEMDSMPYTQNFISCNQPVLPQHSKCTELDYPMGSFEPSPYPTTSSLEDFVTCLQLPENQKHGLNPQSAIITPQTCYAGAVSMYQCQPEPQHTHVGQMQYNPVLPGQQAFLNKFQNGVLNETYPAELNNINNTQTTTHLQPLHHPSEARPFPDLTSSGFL
Procedure, shortened: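 Cell line HG2L7.5c1 (human hepatoma, 20× DRE-luc). Plated, 5 h 37C, compound/DMSO added, 24 h 37C. CellTiter-Fluor 30 min 37C → fluorescence; then ONE-Glo 30 min RT → luminescence.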

[11] = qHTS assay to identify small molecule that activate the aryl hydrocarbon receptor (AhR) signaling pathway - cell viability counter screen (AID 743086);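 further: HepG2 liver cells carrying the AhR DRE luciferase reporter; series mostly up to about 70 µM; nearly all actives have a fitted effect of over 45% in size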
Procedure, shortened: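 HepG2-AhR-luc (HG2L7.5c1) cells, 4000/well, treated 24 h at 37 C with compound; viability measured as CellTiter-Fluor fluorescence after 30 min in the same wells as the luciferase read.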

[12] = biological target: Peroxisome proliferator-activated receptor gamma (Homo sapiens) (UniProt P37231); assay: qHTS assay to identify small molecule agonists of the peroxisome proliferator-activated receptor gamma (PPARg) signaling pathway (AID 743094; active means well fitted activation curve with a large enough effect in the signal ratio in the repeat runs, not every such curve was filed as active; inconclusive means weak or mixed curves, or effect the other way; inactive means no such curve, though single readings can be large or run the other way; the % refers to the signal ratio; further: potency means the concentration at half of the fitted maximal effect)
Peroxisome proliferator-activated receptor gamma (Homo sapiens), sequence (P37231 whole entry, looked up): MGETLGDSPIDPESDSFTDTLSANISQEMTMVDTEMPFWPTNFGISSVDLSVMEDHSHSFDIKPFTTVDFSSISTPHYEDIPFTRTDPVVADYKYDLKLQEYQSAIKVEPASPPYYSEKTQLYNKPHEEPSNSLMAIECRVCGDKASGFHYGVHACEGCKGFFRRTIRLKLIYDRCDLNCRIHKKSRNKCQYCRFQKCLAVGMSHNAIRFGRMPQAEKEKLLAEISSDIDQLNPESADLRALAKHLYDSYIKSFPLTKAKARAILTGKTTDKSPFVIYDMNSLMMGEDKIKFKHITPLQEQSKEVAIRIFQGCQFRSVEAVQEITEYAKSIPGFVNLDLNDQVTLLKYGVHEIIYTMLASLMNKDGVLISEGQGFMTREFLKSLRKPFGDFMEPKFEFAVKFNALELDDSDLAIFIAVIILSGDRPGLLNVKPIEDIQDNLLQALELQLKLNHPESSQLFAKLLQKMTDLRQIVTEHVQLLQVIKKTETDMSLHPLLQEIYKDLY
Procedure, shortened: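 Fluorescence-based beta-lactamase readout in HEK293H PPARg UAS-bla cells after 17 h compound exposure (37C) and 1 h B/G FRET substrate incubation at room temperature.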

[13] = qHTS assay to identify small molecule antagonists of the peroxisome proliferator-activated receptor gamma (PPARg) signaling pathway - cell viability counter screen (AID 743194); further: nearly all actives have a fitted effect of over 55% in size; further: potency means the concentration at half of the fitted maximal effect
Procedure, shortened: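 Cytotoxicity counter screen in PPARg-bla HEK293H cells, same wells as reporter assay. Compounds plus 50 nM rosiglitazone (final) for 17 h at 37 C, then viability read by CellTiter-Glo luminescence.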

[14] = qHTS assay for small molecule activators of the heat shock response signaling pathway (AID 743210; active means well fitted activation curve with a large enough effect in the signal ratio in the repeat runs, with a control signal flat, not every such curve was filed as active; inconclusive means weak or mixed curves; the % refers to the signal ratio;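 further: HeLa cells with beta-lactamase reporter driven by heat shock elements; series mostly up to about 63 µM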)
Procedure, shortened: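 Beta-lactamase reporter read-out: FRET substrate fluorescence after 2.5 h at RT, following 5 h compound treatment at 37 C of HeLa cells carrying HSE-driven bla reporter; quantitative HTS format.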

[15] = qHTS assay for small molecule agonists of the antioxidant response element (ARE) signaling pathway (AID 743202; active means well fitted activation curve with a large enough effect in the signal ratio in the repeat runs, not every such curve was filed as active; inconclusive means weak or mixed curves, or effect the other way; inactive means no such curve, though single readings can be large or run the other way; the % refers to the signal ratio; further: potency means the concentration at half of the fitted maximal effect)
Procedure, shortened: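 HepG2 ARE-bla reporter line, 2,000 cells/well; 5 h preincubation 37 C/5% CO2; compound (DMSO) 16 h 37 C; B/G FRET substrate 2 h RT; fluorescence intensity.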

[16] = qHTS assay for small molecule agonists of the antioxidant response element (ARE) signaling pathway - cell viability counter screen (AID 743203; calls by dose curve; further: nearly all actives have a fitted effect of over 55% in size; further: potency means the concentration at half of the fitted maximal effect)
Procedure, shortened: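 Parallel cytotoxicity read-out for the ARE-bla screen: HepG2 reporter cells, 16 hrs with compounds, then CellTiter-Glo luminescence.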

[17] = qHTS assay for small molecule activators of the heat shock response signaling pathway - cell viability counter screen (AID 743209); further: nearly all actives have a fitted effect of over 50% in size; further: potency means the concentration at half of the fitted maximal effect
Procedure, shortened: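 To flag cytotoxic compounds, HSE-bla HeLa cells plated at 1500 cells/well were dosed for 5 h at 37 C, followed by the reporter FRET read and then CellTiter-Glo, with luminescence recorded 30 min after reagent addition.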

[18] = biological target: Peroxisome proliferator-activated receptor gamma (Homo sapiens) (UniProt P37231); assay: qHTS assay to identify small molecule antagonists of the peroxisome proliferator-activated receptor gamma (PPARg) signaling pathway (AID 743191; calls by dose curve; further: series mostly up to about 63 µM; nearly all actives have a fitted effect of over 30% in size)
Procedure, shortened: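 GeneBLAzer PPARg UAS-bla HEK293H cells, 5 h post-plating, exposed to compounds 17 h at 37C. LiveBLAzer B/G FRET substrate added for 1 h at room temperature; beta-lactamase reporter read by fluorescence intensity.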

SMILES: CCC(CC)(CC(=O)Nc1cccc(/C=C/c2nc(C3CCC3)cs2)c1)C(=O)O
- Potency [1]: inactive
- Potency [2]: inactive
- outcome [3]: inactive
- Potency [4]: inactive
- Potency [5]: inactive
- Potency [6]: inactive
- Potency [7]: inactive
- Potency [8]: inactive
- Potency (Aromatase (Homo sapiens)): inactive
- Potency [9]: inactive
- Potency [10]: 8.41 µM (active)
- Potency [11]: inactive
- Potency [12]: inactive
- Potency [13]: inactive
- Potency [14]: inactive

SMILES: C=CC(=O)OCCOC(=O)C=C
- Potency [1]: 61.1 µM (active)
- Potency [2]: 38.6 µM (active)
- outcome [3]: inactive
- Potency [4]: inactive
- Potency [5]: 17.4 µM [inconclusive] (active)
- Potency [6]: 1.72 µM (active)
- Potency [8]: inactive
- Potency [9]: 54.5 µM (active)
- Potency [10]: inactive
- Potency [11]: inactive
- Potency [15]: 61.1 µM (active)
- Potency [16]: inactive
- Potency [17]: 6.92 µM (active)

SMILES: CCCCCCCCCCC[C@@H](C[C@@H]1OC(=O)[C@H]1CCCCCC)OC(=O)[C@H](CC(C)C)NC=O
- Potency [1]: inactive
- Potency [2]: inactive
- outcome [3]: inactive
- Potency [4]: inactive
- Potency [5]: inactive
- Potency [6]: inactive
- Potency [7]: inactive
- Potency (Aromatase (Homo sapiens)): inactive
- Potency [9]: inactive
- Potency [10]: inactive
- Potency [11]: inactive
- Potency [12]: inactive
- Potency [13]: inactive

SMILES: Sc1nc2ccccc2s1
- Potency [1]: inactive
- Potency [2]: inactive
- outcome [3]: inactive
- Potency [4]: inactive
- Potency [8]: inactive
- Potency [9]: inactive
- Potency [11]: inactive
- Potency [13]: inactive
- Potency [15]: inactive
- Potency [16]: inactive
- Potency [17]: inactive

SMILES: COc1ccc(NC(=O)CC(C)=O)cc1
- Potency [1]: inactive
- Potency [2]: inactive
- outcome [3]: inactive
- Potency [4]: inactive
- Potency [8]: inactive
- Potency (Aromatase (Homo sapiens)): inactive
- Potency [9]: inactive
- Potency [11]: inactive
- Potency [12]: inactive
- Potency [18]: inactive
- Potency [13]: inactive
- Potency [16]: inactive
- Potency [14]: inactive

SMILES: CCc1oc2ccccc2c1C(=O)c1cc(I)c(O)c(I)c1
- Potency [1]: 29.8 µM (active)
- Potency [2]: 21.1 µM (active)
- outcome [3]: inactive
- Potency [5]: inactive
- Potency [8]: inactive
- Potency [9]: inactive
- Potency [12]: 952 nM (active)
- Potency [18]: inactive
- Potency [13]: 13.3 µM (active)
- Potency [16]: 26.6 µM (active)
- Potency [17]: inactive

SMILES: NC[C@H]1O[C@H](O[C@H]2[C@H](O[C@@H]3O[C@H](CO)[C@@H](O)[C@H]3O)C(O)[C@H](N)C[C@@H]2N)[C@H](N)[C@@H](O)[C@@H]1O (stereo partly drawn)
- Potency [1]: inactive
- Potency [2]: inactive
- outcome [3]: inactive
- Potency [4]: inactive
- Potency [8]: inactive
- Potency (Aromatase (Homo sapiens)): inactive
- Potency [9]: inactive
- Potency [11]: inactive
- Potency [12]: inactive
- activity change, negative = cytotoxicity [13]: 8.9% [at 13.2 µM]
- activation [15]: 0.127% [at 8.36 µM]
- viability change, negative = cytotoxic [16]: -15.3% [at 8.36 µM]
- activity change, negative = cytotoxicity [17]: 4.74% [at 13.2 µM]
- activation [14]: 1.22% [at 13.2 µM]

SMILES: CC1(C)[C@@H](O)CC[C@]2(C)[C@H]3C(=O)C=C4[C@@H]5C[C@@](C)(C(=O)O)CC[C@]5(C)CC[C@@]4(C)[C@]3(C)CC[C@@H]12
- Potency [1]: 29.8 µM (active) and 24.1 µM (active)
- Potency [2]: 29.8 µM (active) and 26.6 µM (active) and 27 µM (active)
- outcome [3]: inactive
- Potency [4]: inactive
- Potency [5]: inactive
- Potency [6]: inactive
- Potency [7]: inactive
- Potency [8]: inactive
- Potency (Aromatase (Homo sapiens)): inactive
- Potency [9]: inactive
- Potency [10]: inactive
- Potency [11]: inactive
- Potency [12]: inactive
- Potency [17]: 48.4 µM (active)

SMILES: O=C(O)CCN(C1(C(=O)NO)CCCC1)S(=O)(=O)c1ccc(Oc2ccc(F)cc2)cc1
- Potency [1]: inactive
- Potency [2]: inactive
- outcome [3]: inactive
- Potency [4]: inactive
- Potency [8]: inactive
- Potency (Aromatase (Homo sapiens)): inactive
- Potency [9]: inactive
- Potency [10]: inactive
- Potency [11]: inactive
- Potency [12]: inactive
- Potency [18]: inactive
- Potency [17]: inactive
- Potency [14]: inactive

SMILES: C[C@@H](O)[C@H](N)C(=O)O
- Potency [1]: inactive
- Potency [2]: inactive
- outcome [3]: inactive
- Potency [4]: inactive
- Potency [8]: inactive
- Potency (Aromatase (Homo sapiens)): inactive
- Potency [9]: inactive
- Potency [10]: inactive
- Potency [11]: inactive
- Potency [12]: inactive
- Potency [13]: inactive
- Potency [15]: inactive
- Potency [16]: inactive
- Potency [17]: inactive
- Potency [14]: inactive

SMILES: O=[N+]([O-])c1ccc(F)c(Cl)c1
- Potency [1]: inactive
- Potency [2]: inactive
- outcome [3]: inactive
- Potency [4]: inactive
- Potency [8]: inactive
- Potency (Aromatase (Homo sapiens)): inactive
- Potency [9]: inactive
- Potency [10]: inactive
- Potency [11]: inactive
- Potency [12]: inactive
- Potency [13]: inactive
- Potency [15]: inactive
- Potency [16]: inactive
- Potency [17]: inactive

SMILES: CCC(CC)C(C)CCOC(C)=O (stereo not drawn)
- Potency [1]: inactive
- Potency [2]: inactive
- outcome [3]: inactive
- Potency [4]: inactive
- Potency [8]: inactive
- Potency (Aromatase (Homo sapiens)): inactive
- Potency [9]: inactive
- Potency [10]: inactive
- Potency [11]: inactive
- Potency [12]: inactive
- Potency [13]: inactive
- Potency [15]: inactive
- Potency [16]: inactive
- Potency [17]: inactive
- Potency [14]: inactive

SMILES: Cc1ccc(-c2ccccc2)cc1
- Potency [1]: inactive
- Potency [2]: inactive
- outcome [3]: inactive
- Potency [4]: inactive
- Potency [8]: inactive
- Potency (Aromatase (Homo sapiens)): inactive
- Potency [9]: inactive
- Potency [10]: inactive
- Potency [11]: inactive
- Potency [12]: inactive
- Potency [13]: inactive
- Potency [15]: inactive
- Potency [14]: inactive

SMILES: CC(=O)c1ccc(C(C)=O)cc1
- Potency [1]: inactive
- Potency [2]: inactive
- outcome [3]: inactive
- Potency [4]: inactive
- Potency [8]: inactive
- Potency (Aromatase (Homo sapiens)): inactive
- Potency [9]: inactive
- Potency [10]: inactive
- Potency [11]: inactive
- Potency [12]: inactive
- Potency [15]: inactive
- Potency [16]: inactive
- Potency [17]: inactive
- Potency [14]: inactive
